HCMV antiviral: blocks human cytomegalovirus replication; HFF cells, HCMV-luciferase reporter, 72 h; hits give low values; activity change, negative = inhibition, % at 57.5 µM; actives 4.5% (n = 410,000); in the data active = activity change below about -60%; inconclusive = no clear call, values can overlap the other calls; inactive = above about -39%
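Two-dose cell screen: HFF monolayers treated with compounds and infected with luciferase-expressing HCMV at 1 PFU/cell, 72 h at 37C, then lysed for luciferase measurement.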
HCV inh: blocks hepatitis C virus | Potency, µM (series often up to 41.8 µM), without a hit: at the highest dose activity change, negative = inhibition, most hits filed as inhibitors | AID 651820 | actives 3.4% (n = 340,000) | Huh7.5.1 HCVcc-Cre infection, luciferase reporter, 44 h; note: potency is the fitted concentration of half-maximal effect
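HCVcc-Cre virus at an moi near 0.5 was added right after compound to cells cultured 4 h from seeding (1,000 cells/well). Luciferase activity was determined 44 h later, 15 min after substrate addition at RT.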
FMDV antiviral: antivirals against foot and mouth disease virus. actives 1.2% (n = 410,000). AID 1159524. FMDV antiviral cell-based qHTS. Potency, µM (doses to about 57.9 µM), without a hit: at the highest dose activity change, negative = inhibition, usual class: inhibitors; calls by dose curve; tested in HEK293T cells; note: read-out not given here; potency is the fitted concentration of half-maximal effect; nearly all actives have a fitted effect of over 45% in size
LASV entry inh: inhibitors of Lassa virus binding or cell entry; Lassa virus pseudotype entry inhibition, cell reporter; actives 1.2% (n = 300,000); Potency, µM (series often up to 37.9 µM), without a hit: at the top dose activity change, negative = inhibition, usual class: inhibitors; calls by dose curve; tested in HEK293 cells; note: potency is the fitted concentration of half-maximal effect; nearly all actives have a fitted effect of over 50% in size
FBPA Giardia inh: inhibitors of Giardia lamblia fructose-1,6-bisphosphate aldolase. A8B2U2. purified Giardia FBPA. actives 0.71% (n = 290,000). AID 2451. Potency, µM (series often up to 59.6 µM), for inactives: at the highest dose activity, negative = inhibition, hits mostly inhibitors; note: potency is the fitted concentration of half-maximal effect; nearly all actives have a fitted effect of over 55% in size
Target sequence (A8B2U2 whole entry, looked up): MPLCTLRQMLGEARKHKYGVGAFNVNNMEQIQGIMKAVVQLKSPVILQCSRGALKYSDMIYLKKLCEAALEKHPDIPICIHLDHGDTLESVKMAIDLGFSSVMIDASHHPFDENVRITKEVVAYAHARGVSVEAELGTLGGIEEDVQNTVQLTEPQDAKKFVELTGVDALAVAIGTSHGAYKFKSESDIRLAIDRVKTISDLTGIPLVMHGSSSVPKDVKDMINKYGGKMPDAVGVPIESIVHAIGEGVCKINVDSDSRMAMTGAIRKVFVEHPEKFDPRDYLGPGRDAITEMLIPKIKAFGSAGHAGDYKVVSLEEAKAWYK
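40 nM FBPA preincubated 10 min at RT with compound (up to 57.5 uM final), then substrate plus GAPDH/TPI/NAD/arsenate coupling and diaphorase/resazurin added. Fluorescence read after 20 min at RT, 525/598 nm.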
MARV entry inh: Marburg virus entry inhibition | Marburg virus pseudotyped entry inhibition, cell reporter | Potency, µM (highest dose often 37.8 µM), for the others: at the top dose activity change, negative = inhibition, usual class: inhibitors | actives 1.8% (n = 300,000); calls by dose curve; tested in HEK293 cells; note: potency is the fitted concentration of half-maximal effect
Numbers without * were called inactive; ? = inconclusive; nt = no result shown; [ ] = dose if it differs, or a comment. Only some compounds are listed: those with a hit (about 8.3% of all), similar ones and a draw of the others. Unless noted, calls come from the whole dose curve; as a rule, active = well fitted curve in the direction sought with a large enough effect; inconclusive = small, poorly fitted or top-dose-only effect, or another doubt; inactive = no such curve, though single readings can be large; an effect the other way counts as inactive or inconclusive. % is set by controls: 0 for no effect and ±100 for the full control effect.

SMILES	HCMV antiviral	HCV inh	FMDV antiviral	LASV entry inh	FBPA Giardia inh	MARV entry inh
COc1ccc(S(=O)(=O)N2CCOC2CNC(=O)C(=O)NCCc2ccccc2)cc1OC (centres undefined)	?	-3%	-11%	nt	7%	nt
O=C(CNC(=O)c1cccs1)OCC(=O)c1ccc([N+](=O)[O-])cc1	-65*	9%	6%	9%	2%	-24%[46.1 µM]
COc1ccc(-c2nn(-c3ccccc3)cc2/C=C2/SC(=S)N(CCC(=O)O)C2=O)c(C)c1	-21	19%	32µM*	2%[46.1 µM]	4%	?
CN(C)c1ccc(NC(=O)C2(c3cccs3)CCOCC2)cc1	0	nt	19%	3%[46.1 µM]	nt	nt
O=C(NC(=S)Nc1ccc(CN2CCOCC2)cc1)c1ccc2c(c1)OCCO2	12	35µM*	?	-24%	-25%	10µM*
Cc1cc(C(=O)Nc2cccc(-c3ccc(N4CCOCC4)nn3)c2)ccc1[N+](=O)[O-]	-25	10µM*	-17%	?	nt	?
COc1ccc2cc(-c3cc(C(=O)OCC(=O)NC4CCS(=O)(=O)C4)c4ccccc4n3)ccc2c1 (centres undefined)	66	?	-22%	3.5µM*	-2%	3.2µM*
Cc1ccccc1NC(=O)C(=Cc1ccc(C(=O)O)cc1)C(=O)Nc1ccccc1C	-99*	?	5.6µM*	?	10%	?
CCC(=O)N1CCN(c2ccccc2NC(=O)c2ccc(-c3cccc([N+](=O)[O-])c3)o2)CC1	48	?	-17%	-15%	-4%	?
Cc1ccc(Cl)cc1-n1ncc2c(Nc3cccc(C)c3C)ncnc21	-23	nt	?	?	nt	nt
COc1cc(NC(=O)c2ccc(-c3nc(COc4ccccc4)c(C)o3)cc2)cc(OC)c1	-78*	nt	0%	?	nt	nt
Cc1ccc(C(C)C)cc1S(=O)(=O)NC1CC(C)(C)NC(C)(C)C1	-14	-18%	37%	?	-2%	13µM*
O=C(COc1ccccc1Cl)Nc1cccc(S(=O)(=O)N2CCCC2)c1	?	10µM*	-23%	nt	nt	nt
CCN(CC)S(=O)(=O)c1ccc2c(c1)N(CC(=O)Nc1ccc(F)cc1F)C(=O)C1CCCN21 (centres undefined)	-5	nt	-5%	-9%[46.1 µM]	nt	nt
CCCN1C2CCCC1CC(NC(=S)Nc1ccc(OC)cc1)C2 (centres undefined)	-64*	-19%	-6%	nt	-1%	nt
COc1ccc(NC(=O)NCCCN2CCN(c3ccccc3F)CC2)cc1	-26	10%	0%	7%	4%	-1%[46.1 µM]
COc1cc(S(=O)(=O)N(Cc2ccco2)C2CCCC2)ccc1-n1cnnn1	?	-4%	18%	?	-2%	-5%
Cn1cc(CN2CCC(C(=O)Nc3ccc(Oc4ccccc4F)cc3)CC2)cn1	?	11µM*	?	nt	nt	nt
Cc1cc(C)n(-c2nc(NC(C)(C)C)nc(NC(C)(C)C)n2)n1	?	?	?	10%	nt	?
O=C1c2ccccc2C(Nc2cccc(C(F)(F)F)c2)N1Cc1ccco1 (centres undefined)	-31	?	?	?	1%	14µM*
O=C(Nc1ccc(C(F)(F)F)cc1)c1cccn(Cc2ccc3c(c2)OC(F)(F)O3)c1=O	-98*	10µM*	?	-12%	-12%	?
COc1ccccc1Nc1nc(N2CCCC2)nc(N2CCOCC2)n1	4	nt	-17%	nt	nt	nt
COc1ccc(S(=O)(=O)n2nc(-c3ccc(Cl)cc3)cc2N)cc1OC	?	?	-13%	nt	-6%	nt
Fc1ccc(NC(=S)NCc2ccccc2Cl)cc1	-70*	-14%	20%	-3%	1%	38%
Cc1cc(C)cc(NC(=O)c2ccc(NC3=NC4CS(=O)(=O)CC4S3)cc2)c1 (centres undefined)	-27	13%	7%	nt	3%	nt
SMILES	HCMV antiviral	HCV inh	FMDV antiviral	LASV entry inh	FBPA Giardia inh	MARV entry inh
O=C(NC(=S)Nc1ccccc1N1CCCC1)c1ccco1	-13	-10%	-9%	5%	14µM*	-11%[14.2 µM]
COC/C=C/C1=CC2=CC(=O)C(C)(OC(=O)c3ccc(Cl)nc3)C(=O)C2=CO1 (centres undefined)	nt	nt	nt	nt	-9%	nt
CC(C)(C)n1nnnc1C(c1cccnc1)N(Cc1ccccc1)Cc1cccs1 (centres undefined)	-85*	?	-22%	?	nt	?
CCC1CCCCN1C(=S)NN=C(C)c1ccccn1 (centres undefined)	-98*	nt	nt	nt	nt	nt
O=C(/C=C/c1ccc(Cl)cc1)NCc1ccco1	-64*	1%	24%	6.5µM*	-11%	?
Cc1ccc(CNC(=O)CO/N=C/c2ccc3c(c2)OCO3)cc1	12	22%	-19%	-16%	6%	2%
COCC1CCCN(Cc2ccc3c(c2)CN(C(=O)c2sc(C)nc2C)CCO3)C1 (centres undefined)	nt	nt	-2%	nt	nt	nt
Cc1cc(=O)oc2cc(CN3C(=O)C(=O)c4cc(F)ccc43)ccc12	-39	nt	nt	nt	nt	nt
COc1cc(C#Cc2c(-c3cncn3C)n(C)c3ccc(Br)cc23)cc(OC)c1	-9	1.1µM*	?	nt	nt	nt
COc1ccc2c(c1)-c1nc(/N=C/c3c(O)ccc4ccccc34)sc1CC2	18	13µM*	1%	-20%	?	?
Cc1ccc(CSc2ncnc3onc(C)c23)cc1	?	20%	-15%	-15%	7%	?
COc1ccc([C@H]2CC(=O)C=C(c3ccccc3)C2)cc1OC	8	?	-22%	nt	nt	nt
Cc1ccc(C)c(NC(=O)c2cc(=O)c3cc(C)cc(C)c3o2)c1	9	nt	-7%	15%[46.1 µM]	nt	?
COC(=O)c1nn(-c2ccc(OC)cc2)c(=O)cc1O	-29	10%	-5%	4%[46.1 µM]	?	-14%[46.1 µM]
O=C(CCNS(=O)(=O)c1ccc(Br)s1)Nc1ccc(Br)cc1	-16	nt	27%	-7%[46.1 µM]	nt	19%[46.1 µM]
Cc1[nH]c2ccccc2c1C(=O)COC(=O)C1CC(O)CN1S(=O)(=O)c1ccc(Cl)cc1 (centres undefined)	0	0%	0%	-4%	nt	-4%[46.1 µM]
COc1ccc(CCn2c(=N)c(C(=O)NCc3ccco3)cc3c(=O)n4ccccc4nc32)cc1	?	nt	-2%	-26%[14.3 µM]	3%	21µM*
Cc1ccc(NC(=O)CSc2nc3ccccc3c3nc4ccccc4n23)cc1	-87*	?	-7%	?	13%	6.5µM*
Cc1cc(-c2cc(F)cc3c2OC(CNC(=O)CCn2cncn2)C3)ccc1F (centres undefined)	nt	nt	-7%	nt	nt	nt
Cc1ccccc1CN1C(=O)C(O)(CC(=O)c2cccc(Br)c2)c2ccccc21 (centres undefined)	?	nt	-23%	-24%[46.1 µM]	nt	nt
CCCCCCCCN1C(=O)[C@@H](CC(=O)NCC2CCCCC2)C[C@@]2(C(=O)OC)C1=C[C@H](C1CCCC1)O[C@@H]2C	9	nt	nt	nt	nt	nt
CCOn1c(=O)c(-c2ccc(Cl)cc2)[n+]([O-])c2ccccc21	-9	5%	-21%	9%	0%	13%
O=c1c(-c2ccc(F)cc2)nc2cncnc2n1Cc1ccc(F)cc1	nt	nt	0%	nt	10%	nt
CSc1nnc2[nH]c(=O)cc(C)n12	-6	nt	-10%	0%[46.1 µM]	nt	nt
NNc1nc(-c2ccccc2)nc2sc3c(c12)CCCC3	-3	15%	-23%	?	-12%	?
